# From the supplement of paper PMC8728848
# This excerpt belongs to a sample that is enriched for the strongest signals.
# B1: CrataBL (Crataeva tapia), C0HJA4 (protein)
# chain: AILTGVPYYILPSTSRAGFSPDNLRKNTSQLSCPLDLITQLRFPRRIGVPVIFTPQNSSLKVVPLSHNLNIHTCSDLWFCPESKIWTVKSSLTHGGSVVTTGGTFRSLGSWFRIERHGDSYKLVHCPRGSTPCRDVGIETVGGGGRRYLAPRDRPLAVRFTRASG
# How the values were obtained:
# Test in all cases: glycan array binding signal (z-score within array); higher = stronger binding
# Conditions in all cases: glycan notation: IUPAC condensed, linker removed
# [1] = biological target: Fuc(a1-2)Gal(b1-3)GlcNAc(b1-3)GalNAc
# Summary of the method: (§1)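 From the Consortium for Functional Glycomics database, 3228 arrays were curated, keeping only those whose protein sequence was available. Binding is given as a within-array Z-score averaged across arrays sharing a protein sequence and across linkers. Negative Z-scores can be read as non-binding.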
# Fuc(a1-2)Gal(b1-4)GlcNAc = biological target: Fuc(a1-2)Gal(b1-4)GlcNAc
# Summary of the method: as §1
# [2] = biological target: Fuc(a1-2)Gal(b1-4)GlcNAc(b1-3)Gal(b1-4)GlcNAc
# Summary of the method: as §1
# [3] = biological target: Fuc(a1-2)Gal6S(b1-3)GlcNAc6S
# Summary of the method: as §1
# [4] = biological target: Fuc(a1-2)[Gal(a1-3)]Gal(b1-4)[Fuc(a1-3)]GlcNAc(b1-3)GalNAc
# Summary of the method: as §1
# [5] = biological target: Fuc(a1-2)[GalNAc(a1-3)]Gal(b1-4)GlcNAc(b1-2)Man
# Summary of the method: as §1
# [6] = biological target: Fuc(a1-3)[Gal(b1-4)]GlcNAc(b1-2)Man(a1-3)[Fuc(a1-3)[Gal(b1-4)]GlcNAc(b1-2)Man(a1-6)]Man(b1-4)GlcNAc(b1-4)GlcNAc
# Summary of the method: as §1
# [7] = biological target: Fuc(a1-3)[Gal(b1-4)]GlcNAc(b1-6)[Gal(b1-3)GlcNAc(b1-3)]Gal(b1-4)Glc
# Summary of the method: as §1
# [8] = biological target: Fuc(a1-3)[GalNAc(b1-4)]GlcNAc6S
# Summary of the method: as §1
# [9] = biological target: Gal(a1-3)Gal(b1-3)GlcNAc(b1-3)GalNAc
# Summary of the method: as §1
# Gal(a1-3)Gal(b1-4)Glc = biological target: Gal(a1-3)Gal(b1-4)Glc
# Summary of the method: as §1
# [10] = biological target: Gal(a1-4)Gal(b1-3)GlcNAc(b1-2)Man(a1-3)[Gal(a1-4)Gal(b1-3)GlcNAc(b1-2)Man(a1-6)]Man(b1-4)GlcNAc(b1-4)GlcNAc
# Summary of the method: as §1
# Gal(b1-3)GlcNAc(b1-2)Man = biological target: Gal(b1-3)GlcNAc(b1-2)Man
# Summary of the method: as §1
# [11] = biological target: Gal(b1-3)[Fuc(a1-4)]GlcNAc(b1-3)Gal(b1-3)[Fuc(a1-4)]GlcNAc
# Summary of the method: as §1
# [12] = biological target: Gal(b1-3)[Neu5Ac(b2-6)]GalNAc
# Summary of the method: as §1
# [13] = biological target: Gal(b1-4)GlcNAc(b1-2)Man(a1-3)[Gal(b1-4)GlcNAc(b1-2)Man(a1-6)][GlcNAc(b1-4)]Man(b1-4)GlcNAc(b1-4)[Fuc(a1-6)]GlcNAc
# Summary of the method: as §1
# [14] = biological target: Gal(b1-4)GlcNAc(b1-2)[Gal(b1-4)GlcNAc(b1-4)]Man(a1-3)[GlcNAc(b1-4)][Gal(b1-4)GlcNAc(b1-2)Man(a1-6)]Man(b1-4)GlcNAc(b1-4)GlcNAc
# Summary of the method: as §1
# [15] = biological target: Gal(b1-4)GlcNAc(b1-3)Gal(b1-4)GlcNAc(b1-2)Man(a1-3)[Gal(b1-4)GlcNAc(b1-3)Gal(b1-4)GlcNAc(b1-2)Man(a1-6)]Man(b1-4)GlcNAc(b1-4)[Fuc(a1-6)]GlcNAc
# Summary of the method: as §1
# [16] = biological target: Gal(b1-4)GlcNAc(b1-3)Gal(b1-4)GlcNAc(b1-3)Gal(b1-4)GlcNAc(b1-3)Gal(b1-4)GlcNAc(b1-3)Gal(b1-4)GlcNAc(b1-2)Man(a1-3)[Gal(b1-4)GlcNAc(b1-3)Gal(b1-4)GlcNAc(b1-3)Gal(b1-4)GlcNAc(b1-3)Gal(b1-4)GlcNAc(b1-3)Gal(b1-4)GlcNAc(b1-2)Man(a1-6)]Man(b1-4)GlcNAc(b1-4)GlcNAc
# Summary of the method: as §1
# [17] = biological target: Gal(b1-4)GlcNAc(b1-3)Gal(b1-4)GlcNAc(b1-3)Gal(b1-4)GlcNAc(b1-3)Gal(b1-4)GlcNAc(b1-3)Gal(b1-4)GlcNAc(b1-2)Man(a1-3)[Gal(b1-4)GlcNAc(b1-3)Gal(b1-4)GlcNAc(b1-3)Gal(b1-4)GlcNAc(b1-3)Gal(b1-4)GlcNAc(b1-3)Gal(b1-4)GlcNAc(b1-2)Man(a1-6)]Man(b1-4)GlcNAc(b1-4)[Fuc(a1-6)]GlcNAc
# Summary of the method: as §1
# [18] = biological target: Gal(b1-4)GlcNAc(b1-6)[Gal(b1-4)GlcNAc(b1-3)]GalNAc
# Summary of the method: as §1
# Gal3S(b1-4)GlcNAc = biological target: Gal3S(b1-4)GlcNAc
# Summary of the method: as §1
# [19] = biological target: Gal3S(b1-4)[Fuc(a1-3)]GlcNAc6S
# Summary of the method: as §1
# Gal3S4S(b1-4)GlcNAc = biological target: Gal3S4S(b1-4)GlcNAc
# Summary of the method: as §1
# Gal3S6S(b1-4)GlcNAc = biological target: Gal3S6S(b1-4)GlcNAc
# Summary of the method: as §1
# Gal3S6S(b1-4)GlcNAc6S = biological target: Gal3S6S(b1-4)GlcNAc6S
# Summary of the method: as §1
# Gal6S(b1-3)GlcNAc6S = biological target: Gal6S(b1-3)GlcNAc6S
# Summary of the method: as §1
# Gal6S(b1-4)Glc6S = biological target: Gal6S(b1-4)Glc6S
# Summary of the method: as §1
# Gal6S(b1-4)GlcNAc6S = biological target: Gal6S(b1-4)GlcNAc6S
# Summary of the method: as §1
# [20] = biological target: GalNAc3S(b1-4)[Fuc(a1-3)]GlcNAc
# Summary of the method: as §1
# GalNAc4S6S(b1-4)GlcNAc = biological target: GalNAc4S6S(b1-4)GlcNAc
# Summary of the method: as §1
# [21] = biological target: GlcNAc(a1-4)Gal(b1-3)GlcNAc
# Summary of the method: as §1
# [22] = biological target: GlcNAc(b1-2)Man(a1-3)[GlcNAc(b1-4)][GlcNAc(b1-2)Man(a1-6)]Man(b1-4)GlcNAc(b1-4)GlcNAc
# Summary of the method: as §1
# [23] = biological target: GlcNAc(b1-3)Gal(b1-4)GlcNAc(b1-3)Gal(b1-4)GlcNAc(b1-2)Man(a1-3)[GlcNAc(b1-3)Gal(b1-4)GlcNAc(b1-3)Gal(b1-4)GlcNAc(b1-2)Man(a1-6)]Man(b1-4)GlcNAc(b1-4)[Fuc(a1-6)]GlcNAc
# Summary of the method: as §1
# [24] = biological target: GlcNAc(b1-4)GlcNAc(b1-4)GlcNAc(b1-4)GlcNAc(b1-4)GlcNAc
# Summary of the method: as §1
# [25] = biological target: GlcNAc(b1-4)[GlcNAc(b1-6)]GalNAc
# Summary of the method: as §1
# Kdn(a2-3)Gal(b1-3)GalNAc = biological target: Kdn(a2-3)Gal(b1-3)GalNAc
# Summary of the method: as §1
# Kdn(a2-3)Gal(b1-4)Glc = biological target: Kdn(a2-3)Gal(b1-4)Glc
# Summary of the method: as §1
# Man(a1-2)Man(a1-3)Man = biological target: Man(a1-2)Man(a1-3)Man
# Summary of the method: as §1
# [26] = biological target: Neu5Ac(a2-3)Gal(b1-3)GalNAc
# Summary of the method: as §1
# [27] = biological target: Neu5Ac(a2-3)Gal(b1-3)GlcNAc(b1-4)Gal(b1-4)Glc
# Summary of the method: as §1
# [28] = biological target: Neu5Ac(a2-3)Gal(b1-4)GlcNAc(b1-2)[Neu5Ac(a2-3)Gal(b1-4)GlcNAc(b1-6)]Man(a1-6)[Neu5Ac(a2-3)Gal(b1-4)GlcNAc(b1-2)Man(a1-3)][GlcNAc(b1-4)]Man(b1-4)GlcNAc(b1-4)GlcNAc
# Summary of the method: as §1
# [29] = biological target: Neu5Ac(a2-3)Gal(b1-4)GlcNAc(b1-3)Gal(b1-4)GlcNAc(b1-3)Gal(b1-4)GlcNAc
# Summary of the method: as §1
# [30] = biological target: Neu5Ac(a2-3)Gal(b1-4)GlcNAc(b1-3)Gal(b1-4)GlcNAc(b1-3)Gal(b1-4)GlcNAc(b1-2)Man(a1-3)[Neu5Ac(a2-3)Gal(b1-4)GlcNAc(b1-3)Gal(b1-4)GlcNAc(b1-3)Gal(b1-4)GlcNAc(b1-2)Man(a1-6)]GalNAc
# Summary of the method: as §1
# [31] = biological target: Neu5Ac(a2-3)Gal(b1-4)GlcNAc(b1-3)[Neu5Ac(a2-3)Gal(b1-4)GlcNAc(b1-6)]GalNAc
# Summary of the method: as §1
# [32] = biological target: Neu5Ac(a2-3)Gal(b1-4)GlcNAc6S
# Summary of the method: as §1
# [33] = biological target: Neu5Ac(a2-3)Gal(b1-4)[Fuc(a1-3)]GlcNAc(b1-3)Gal
# Summary of the method: as §1
# [34] = biological target: Neu5Ac(a2-3)Gal(b1-4)[Fuc(a1-3)]GlcNAc(b1-3)Gal(b1-4)[Fuc(a1-3)]GlcNAc(b1-3)Gal(b1-4)[Fuc(a1-3)]GlcNAc
# Summary of the method: as §1
# [35] = biological target: Neu5Ac(a2-6)Gal(b1-4)GlcNAc(b1-2)Man(a1-6)[Gal(b1-4)GlcNAc(b1-2)Man(a1-3)]Man(b1-4)GlcNAc(b1-4)GlcNAc
# Summary of the method: as §1
# [36] = biological target: Neu5Ac(a2-8)Neu5Ac(a2-3)[GalNAc(b1-4)]Gal(b1-4)Glc
# Summary of the method: as §1
# [37] = biological target: Neu5Ac(b2-6)Gal(b1-4)GlcNAc
# Summary of the method: as §1
binder,measurement,setting,value
B1,glycan array binding signal (z-score),[1],-0.444
same,glycan array binding signal (z-score),Fuc(a1-2)Gal(b1-4)GlcNAc,-0.486
same,glycan array binding signal (z-score),[2],-0.497
same,glycan array binding signal (z-score),[3],5.81
same,glycan array binding signal (z-score),[4],-0.054
same,glycan array binding signal (z-score),[5],-0.507
same,glycan array binding signal (z-score),[6],-0.41
same,glycan array binding signal (z-score),[7],-0.443
same,glycan array binding signal (z-score),[8],0.386
same,glycan array binding signal (z-score),[9],-0.383
same,glycan array binding signal (z-score),Gal(a1-3)Gal(b1-4)Glc,-0.243
same,glycan array binding signal (z-score),[10],-0.451
same,glycan array binding signal (z-score),Gal(b1-3)GlcNAc(b1-2)Man,-0.207
same,glycan array binding signal (z-score),[11],-0.412
same,glycan array binding signal (z-score),[12],-0.333
same,glycan array binding signal (z-score),[13],-0.533
same,glycan array binding signal (z-score),[14],-0.465
same,glycan array binding signal (z-score),[15],-0.376
same,glycan array binding signal (z-score),[16],-0.247
same,glycan array binding signal (z-score),[17],-0.276
same,glycan array binding signal (z-score),[18],-0.237
same,glycan array binding signal (z-score),Gal3S(b1-4)GlcNAc,-0.021
same,glycan array binding signal (z-score),[19],5.22
same,glycan array binding signal (z-score),Gal3S4S(b1-4)GlcNAc,2.38
same,glycan array binding signal (z-score),Gal3S6S(b1-4)GlcNAc,3.14
same,glycan array binding signal (z-score),Gal3S6S(b1-4)GlcNAc6S,11.7
same,glycan array binding signal (z-score),Gal6S(b1-3)GlcNAc6S,6.61
same,glycan array binding signal (z-score),Gal6S(b1-4)Glc6S,2.96
same,glycan array binding signal (z-score),Gal6S(b1-4)GlcNAc6S,5.29
same,glycan array binding signal (z-score),[20],0.423
same,glycan array binding signal (z-score),GalNAc4S6S(b1-4)GlcNAc,5.23
same,glycan array binding signal (z-score),[21],-0.374
same,glycan array binding signal (z-score),[22],-0.23
same,glycan array binding signal (z-score),[23],-0.076
same,glycan array binding signal (z-score),[24],-0.186
same,glycan array binding signal (z-score),[25],-0.434
same,glycan array binding signal (z-score),Kdn(a2-3)Gal(b1-3)GalNAc,0.64
same,glycan array binding signal (z-score),Kdn(a2-3)Gal(b1-4)Glc,0.084
same,glycan array binding signal (z-score),Man(a1-2)Man(a1-3)Man,-0.472
same,glycan array binding signal (z-score),[26],0.131
same,glycan array binding signal (z-score),[27],-0.112
same,glycan array binding signal (z-score),[28],-0.386
same,glycan array binding signal (z-score),[29],-0.389
same,glycan array binding signal (z-score),[30],2.17
same,glycan array binding signal (z-score),[31],0.163
same,glycan array binding signal (z-score),[32],2.07
same,glycan array binding signal (z-score),[33],-0.448
same,glycan array binding signal (z-score),[34],-0.51
same,glycan array binding signal (z-score),[35],0.067
same,glycan array binding signal (z-score),[36],0.475
same,glycan array binding signal (z-score),[37],-0.387
